# PubChem BioAssay AID2238 (Southern Research Specialized Biocontainment Screening …, 2010)
# Calls of active or inactive are those of the source. The rule behind the calls is not given here.
# Assay: antiviral protection of cells from WNV – synthesized analogs, SAR follow-up (AID 2238)
# Conditions: West Nile virus CPE inhibition in cells; max CPE inhibition: measured here: maximum CPE inhibition observed, at 40 µM, stronger effect = higher value unless noted; series mostly up to 40 µM; CPE inhibition: at the top concentration
SMILES,max CPE inhibition,CPE inhibition
CCCN1CCN(CCCNC(=O)c2cc3c(s2)-c2c(C)cccc2OC3)CC1,"42.7% [measured here: maximum CPE inhibition observed, at 10 µM, stronger effect = higher value]",–
O=C(CSc1nc2ccccc2c(=O)n1-c1ccc(F)cc1)Nc1ccc2c(c1)CCC2,65.2%,–
O=c1c2c(F)cccc2nc2n1CCC2,1.51%,0.9% (inactive)
O=C(CSc1nc2ccccc2c(=O)n1-c1ccc(F)cc1F)Nc1ccc2c(c1)CCC2,"64.8% [measured here: maximum CPE inhibition observed, at 80 µM, stronger effect = higher value]",–
COc1ccc(-c2csc(N(CCCBr)C(=O)c3ccccc3Cl)n2)cc1,1.23%,1.23% (inactive)
O=C(CSc1nc2ccccc2c(=O)n1-c1ccc(Cl)cc1)Nc1ccc2c(c1)CCC2,"45.5% [measured here: maximum CPE inhibition observed, at 20 µM, stronger effect = higher value]",–
O=C(CSc1nc2ccccc2c(=O)n1-c1ccc(F)c(Cl)c1)Nc1ccc2c(c1)CCC2,"65.7% [measured here: maximum CPE inhibition observed, at 20 µM, stronger effect = higher value]",–
CC1CCCN(CCCNC(=O)c2cc3c(s2)-c2ccccc2OC3)C1 (stereo not given),"71.4% [measured here: maximum CPE inhibition observed, at 10 µM, stronger effect = higher value]",–
